According to PubChem BioAssay AID434973 (Sanford-Burnham Center for Chemical Genomics, 2010):
Hit rate of the full screen: of about 330,000 compounds, about 4,900 (1.5%) were called active.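 The calls were made as follows: active = inhibition above about 50% at the single test dose (limit read from the data); inactive = the rest.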 Many of the other results were omitted from the sample, so actives are more common in it than they were.

Target: Sentrin-specific protease 7 (Homo sapiens) (UniProt Q9BQF6)
Test: SENP7 protease inhibitors, primary screen, biochemical, luminescence, uHTS (AID 434973);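 also: plate controls were DMSO with enzyme for no effect and no enzyme buffer wells for full effect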
Details: recombinant SENP7, Z-RLRGG-aminoluciferin luminescence, 40 min; at 5 µM; stronger effect = higher value

inhibition, active:
COc1ccc(C(=O)Nc2ccccc2C(=O)N/N=C/c2ccc(O)c(OC)c2)cc1 101%
O=C(Nc1nc2ccccc2s1)c1ccc2c(c1)OCO2 97.1%
Cc1ccccc1Nc1nc(-c2cccnc2)cs1 54.3%
O=C(COc1ccc2oc3c(c2c1)CCCC3)Nc1ccccn1 89.1%
O=C(Nc1ccc2c(c1)CCC2)c1ccc(Br)s1 69.4%
O=C(Nc1ccccc1)c1ccc(NC(=O)c2cccs2)cc1 67.8%
Cc1nc(NC(=O)c2ccc3c(c2)OCCO3)ccc1Br 87.2%
COc1ccc2nc(Nc3nc4cc5c(cc4s3)OCCO5)sc2c1 52.6%
O=C(O)c1ccc(N/N=C/c2ccc3ncccc3c2)cc1 99.3%
C(=N\Nc1ccc2ccccc2n1)/c1ccc2c(c1)OCO2 96.1%
Clc1ccc(-c2cc(-c3ccccn3)on2)c(Cl)c1 99.4%
Cc1c(-c2ccccc2)n[nH]c1C(=O)N=Nc1c(O)[nH]c2ccccc12 84.6%
c1ccc(-c2cc(-c3ccccc3)[nH]n2)cc1 54.4%
Cc1ccc(N/C=C/C(=O)c2ccccc2)cc1C 91.8%
O=c1[nH]c(/C=C/c2cccc(Br)c2)nc2ccccc12 65.8%
Brc1ccc(-c2nnc(-c3ccccc3)o2)o1 57.6%
CCC(=O)Nc1ccc2nn(-c3ccc(F)cc3)nc2c1 81.9%
Cc1[nH]n(C(N)=S)c(=O)c1N=Nc1ccc(Cl)cc1Cl 51.8%
Cc1ccc(OC(=O)c2cc3ccccc3o2)cc1 80.7%
O=c1c(-c2ccccc2)coc2cc(O)ccc12 66.2%
CC(=O)Oc1ccc2c(=O)oc(-c3ccc([N+](=O)[O-])cc3)nc2c1 97.5%

inhibition, inactive:
O=C(c1ccc(S(=O)(=O)c2ccccc2)cc1)N1CCCCCC1 3.58%
CCN(CC)S(=O)(=O)c1ccc(-c2cn3ccc(C)cc3n2)cc1 10.3%
COc1cccc(-c2nnc(SCCOc3ccc4c(C)cc(=O)oc4c3)o2)c1 7.33%
CC(C)CCN1NC2(CCC(C)CC2)NC1=S (stereo not drawn) -7.22%
CCN(CC)S(=O)(=O)c1ccc(C(=O)N2CCN(C3=NS(=O)(=O)c4ccccc43)CC2)cc1 0.565%
Cc1ccc(NC(=O)NC(=O)c2ccccc2)cc1F 23.1%
Cc1nc2ccccc2c(=O)n1-c1ccc(NS(=O)(=O)c2ccc(F)cc2F)cc1 -0.987%
CCN(CC)c1ccc(/C=N/NC(=O)CNC(=O)c2cccs2)cc1 2.87%
O=S(=O)(NCC1CC1)c1ccc(F)c(Cl)c1 2.72%
CCN(C(=O)COC(=O)c1c(C)nn(-c2ccccc2)c1Cl)c1c(N)n(Cc2ccccc2)c(=O)[nH]c1=O 2.84%
O=C(COC(=O)c1ccncc1)Nc1ccc2c(c1)OCO2 -10.3%
Cc1cc(C(=O)NNC(=O)c2ccccc2O)c(C)o1 9.67%
CC(=O)Oc1ccc2c(c1)C(=O)c1ccccc1C2=O 12.2%
COc1cc(CNC2CCCCC2)c(Br)cc1OC1CCCC1 -2.57%
O=C(O)c1ccccc1NC(=S)NC(NC(=O)c1ccccc1[N+](=O)[O-])C(Cl)(Cl)Cl (stereo not drawn) 14%
COc1cc(C(=O)NCC2(c3ccccc3)CCCC2)ccc1OC(C)C 11.3%
Cc1nn(C(C)(C)C)c(OC(=O)CC(C)C)c1S(=O)(=O)c1ccccc1 4.96%
CCCCC(CC)C(=O)Nc1ccc(Cl)cn1 (stereo not drawn) -1.33%
CCOc1cc(/C=C/c2nc3ccccc3c(=O)[nH]2)cc(Br)c1OC -1.26%
O=S(=O)(Nc1ccc2nc(N3CCOCC3)sc2c1)c1ccccc1 -7.76%
O=C(Nc1ccc(Cl)cn1)c1cnn2cccnc12 27.2%
CCC(CO)Oc1cc(NCc2ccccc2)c2ncn(C3CCCC3)c2c1 (stereo not drawn) 8.26%
CN(C)c1cc(-c2ccc(F)cc2)oc(=O)c1Cl 5.73%
C=CCNC(=O)c1cc(-c2ccccc2O)on1 -13.1%
O=C(NCCc1cccc(F)c1)C1CCCN(c2nc3ccccc3s2)C1 (stereo not drawn) 7.46%
CC(=O)C1C(c2ccc(Cl)cc2)c2c(n[nH]c2C)CC1(C)O (stereo not drawn) -1.26%
CCCCCCc1cc2cc(-c3nnc(-c4ccccc4)o3)c(=O)oc2cc1O -10.4%
CC(=O)c1sc(N/N=C\c2ccc(C)cc2)nc1C 17.2%
O=c1[nH]c(/C=C\c2cccc(C(F)(F)F)c2)nc(O)c1[N+](=O)[O-] 11.2%
COc1ccc(C(=O)Nc2cccc(S(C)(=O)=O)c2)cc1 0.473%
CC1CN(/C=C/C(=O)C(F)(F)F)CC(C)O1 (stereo not drawn) 1.13%
CNC(=S)Nc1ccc([N+](=O)[O-])cc1 -6.08%
C/C(=N\Nc1ncc(Cl)cc1Cl)c1cccs1 47.2%
O=C(Nc1ccc(NC(=O)c2cccs2)cc1)c1ccc2ccccc2c1 -6.64%
CCCCN1Cc2c(nc3cc(-c4ccccc4)[nH]n3c2=O)C1=O -4.67%
Cc1cc(C(=O)N/N=C\C(Br)=C\c2ccccc2)c(C)o1 21.1%
O=C(CN1C(=O)NC(Cc2ccccc2)(Cc2ccccc2)C1=O)NCC1CCCCC1 -0.975%
COC(=O)c1ccc([C@@H](O)[C@H](C)C(=O)CC(=O)OC(C)(C)C)cc1 6.36%
CC1C(=O)N(Cc2ccccc2)c2ccccc2N1C(=O)c1ccccc1 (stereo not drawn) -2.81%
CC(=O)Nc1ccc(S(=O)(=O)Nc2cc(C)cn(Cc3ccc(C)cc3)c2=O)cc1 2.97%
O=C(CC1OC(=O)c2ccccc21)NC1CCCCC1 (stereo not drawn) 1.77%
Cc1ccc(CSc2nsc(C)c2C#N)cc1 -2.96%
O=[N+]([O-])c1cccc(C2=NCCS2)c1 -1.11%
CCc1nnc(NC(=O)CSCc2cc(=O)n3cc(C)sc3n2)s1 -0.123%
CC(C)(C)c1ccc(/C=C/C(=O)NC2CCS(=O)(=O)C2)cc1 (stereo not drawn) 5.24%
CCOc1ccccc1NC(=O)c1cccnc1 -1.12%
COc1ccc(C(=O)OCC(=O)c2cc(C)n(CC3CCCO3)c2C)cc1[N+](=O)[O-] (stereo not drawn) -9.42%
COc1cc2c(cc1OC)C(C)N(S(=O)(=O)c1cnc(Cl)c(Cl)c1)CC2 (stereo not drawn) 7.13%
CCC(C)CCN1CCN=C1N(C)C (stereo not drawn) 9.82%
O=C(COC(=O)c1ccc(F)cc1)Nc1ccc2c(c1)OCO2 -9.15%
CCOC(=O)c1cnc(Nc2nc3ccccc3o2)nc1CSC(=S)N1CCCCC1 0.449%
O=C(NCCCc1ccccc1)C1CCC(CNc2c(N3CCCCC3)c(=O)c2=O)CC1 (stereo not drawn) 3.15%
O=C1C=C(c2ccnc3cc(Cl)ccc23)C[C@@H](c2ccc3c(c2)OCO3)C1 2.03%
C/C(CC(=O)Nc1ccc(N(C)C)cc1)=N\NC(=O)c1ccccc1F -1.56%
Clc1ccc(-c2csc(-c3ccncc3)n2)cc1 -6.3%
CN(C(=O)Nc1ccc(Cl)cc1)n1cnc2ccccc2c1=O -9.71%
O=C(CN1C(=O)NC2(CCCC2)C1=O)NCC1CCCO1 (stereo not drawn) 4.93%
C=CCSc1nnc(NC(=O)c2ccc(NC(C)=O)cc2)s1 4.95%
O=C1C2C3C=CC(C3)C2C(=O)N1c1ccc(S(=O)(=O)Nc2nccs2)cc1 (stereo not drawn) 4.27%
COCCCNC(=O)[C@H]1N2C(=O)c3ccccc3C2SC1(C)C (stereo partly drawn) -7.11%
Cc1ccc(-n2nc3ccc(NC(=O)/C=C/c4ccco4)cc3n2)cc1C -3.4%
Cc1ccc(-n2nc(-c3ccco3)cc2C(=O)NCc2cccnc2)cc1 0.29%
O=C(N[C@@H](Cc1ccccc1)C(=O)OCc1ccccc1)c1nc[nH]c1C(=O)N[C@@H](Cc1ccccc1)C(=O)OCc1ccccc1 4.7%
CC(=O)Nc1cccc(-c2nc3ccccc3s2)c1C -8.72%
CC1CCCCC1NC(=O)COC(=O)Cc1ccc(Br)cc1 (stereo not drawn) 0.5%
O=C(CN1C(=O)c2ccc([N+](=O)[O-])cc2C1=O)Nc1nnc(C2CC2)s1 -1.7%
O=C(COc1ccccc1O)NC1CCCC1 -1.19%
Cc1ccc(C2(C)NC(=O)N(CC(=O)Nc3ccccc3C(=O)N3CCCCC3)C2=O)cc1 (stereo not drawn) 12.4%
CCO/N=C(/C)c1c(O)cc(-c2ccccc2)n(-c2ccccc2)c1=O 0.576%
O=C(CCN1CCCCC1)N=Nc1c(O)[nH]c2ccccc12 -5.94%
O=C(CN1C(=O)CC(c2ccccc2)S(=O)(=O)c2ccccc21)NC1CCCC1 (stereo not drawn) 2.74%
Cn1c2c(c(=O)n(C)c1=O)C1c3ccccc3OCC1C(C)(C)O2 (stereo not drawn) -0.167%
Cc1noc(C)c1COc1ccc(C(=O)NCCOc2ccccc2)cc1 -6.96%
O=C(NCC1CCCO1)c1cc2c(s1)CCCC2 (stereo not drawn) 7.59%
Cn1c(CCc2ccccc2)nnc1SCC(N)=O 0.317%
CC(C)COC(=O)n1c(=O)oc2ccc(S(=O)(=O)N3CCCCC3)cc21 -5.94%
CCOC(=O)N1CCN(C(=O)COc2ccc3oc4c(c3c2)CCCC4)CC1 -3.39%
COc1cccc(/C=C/c2ccc3ccccc3n2)c1OC(C)=O -1.58%
COc1ccc(N(C(=O)c2snc(C(N)=O)c2N)C(C(=O)NC2CCCC2)c2ccco2)cc1OC (stereo not drawn) -9.37%
NCCCC[C@@H]1NC(=O)[C@H](CCC(=O)O)NC(=O)c2cc([N+](=O)[O-])cc(I)c2NCC[C@@H](C(N)=O)NC1=O 0.545%
C/C(=N\Nc1nncc2ccccc12)c1ccc(Cl)c([N+](=O)[O-])c1 5.32%
Cc1ccc(/C=N/NC(=O)C(NC(=O)c2ccccc2)c2n[nH]c(=O)c3ccccc23)cc1 (stereo not drawn) 0.556%
